The record followed here is PubChem BioAssay.

“And” between values parts separate entries of the source, which are not always exact repeats. Identical values can stand only once. Inconclusive results are not listed. The source made the active and inactive calls.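 The calls were made as follows, unless noted: active = normalized viability below 100% at a tested concentration; inactive = the rest.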

A short description of experiment [1]: viability loss in pontine glioma line – cell-based, SU-DIPG-XVII, MIPE5.0, CellTiter-Glo, qHTS, dose response (AID 1347060; cut-off not given, nearly all actives have AC50 up to about 26 µM;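 as to AC50: cells exposed to compound for 48 hours before viability readout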). The note with it: CellTiter-Glo ATP luminescence.
The nature of experiment [2]: viability loss in pontine glioma line – cell-based, SU-DIPG-XIII, MIPE5.0, CellTiter-Glo, qHTS, dose response (AID 1347064; cut-off not given, nearly all actives have AC50 up to about 23 µM;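 as to AC50: cells exposed to compound for 48 hours before the viability read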). The note with it: CellTiter-Glo ATP luminescence.
The nature of experiment [3]: viability loss in pontine glioma line – cell-based, SU-DIPG-XXV, MIPE5.0, CellTiter-Glo, qHTS, dose response (AID 1347065; cut-off not given, nearly all actives have AC50 up to about 26 µM;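 also: cells exposed to compound for 48 hours before ATP readout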). The note with it: CellTiter-Glo ATP luminescence.
A short description of experiment [4]: JHH-DIPG-1 glioma cell viability, MIPE5.0 library, CellTiter-Glo luminescence, qHTS (AID 1347067; cut-off not given, nearly all actives have AC50 up to about 26 µM;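 also: cells exposed to compound for 48 hours before readout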). The following applies: JHH-DIPG-1 glioma viability, CellTiter-Glo ATP luminescence.
Experiment [5] in a line: viability loss with induced miR-34 in A549 – imaging, A549 dox-inducible miR-34, nuclei and caspase counts, primary screen (AID 1347080;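 active = compounds whose cell count with miR-34 switched on is under 0.7 times the count with it off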). The following applies: A549 miR-34 inducible, Hoechst nuclei count, 48 h.
Experiment [6] is described as follows: MELAS cybrid and Rieske KO viability enhancers – cell-based, MELAS cybrids, Rieske KO mouse fibroblasts, CellTiter-Glo, primary screen (AID 1508586;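 active = mean z-score across replicates of 1.96 or higher in either the MELAS or the Rieske mutant cell line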;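 also: z relative to plate mean and SD of compound and empty wells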). The following applies: low glucose.
Experiment [7] in a line: drug combination growth inhibition, ovarian cancer – cell-based, oncology-focused library, rucaparib conditional, profiling panel (AID 1508598). The following applies: patient-derived ovarian cancer cells, CellTiter-Glo viability, 144 h, stronger effect = lower value.
Experiment [8] in a line: growth inhibition of DIPG cells – cell-based, MIPE5.0 library, qHTS (AID 1347068; cut-off not given, nearly all actives have IC50 up to about 30 µM;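 as to IC50: cells exposed to compound for 48 hours before viability readout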). The following applies: SU-DIPG-XXV viability.
The mark [9] stands for this setting: stronger effect = lower value, cell number ratio, induced over uninduced.
[10] abbreviates: measured here: relative caspase fold change +Dox/-Dox.
[11] abbreviates: measured here: total cells with miR-34 induction, stronger effect = lower value.
Where [12] appears, read: measured here: total cells without miR-34 induction.
Setting [13] is: MELAS cybrid survival, CellTiter-Glo 48 h, stronger effect = higher value.
[14] abbreviates: Rieske KO mouse fibroblast survival, CellTiter-Glo 72 h.

For the molecule `COc1cc(Nc2ncc(F)c(Nc3ccc4c(n3)NC(=O)C(C)(C)O4)n2)cc(OC)c1OC`, the AC50 in experiment [1] was 1180 nM (active); in experiment [2] it was 1860 nM (active); in experiment [3] it was 1320 nM (active); in experiment [4], 5900 nM (active). The fold change in experiment [5] (setting [9]) is 1.02 (inactive) and 1.15 (inactive); in experiment [5] (setting [10]), 0.841 and 0.707. Moreover, the cell count in experiment [5] (setting [11]) is 1550 and 1090; in experiment [5] (setting [12]), 1520 and 950. Besides, the z-score was -0.458 (inactive) and -0.514 (inactive) in experiment [6] (setting [13]); 0.0101 and 0.0182 in experiment [6] (setting [14]). In addition, the viability in experiment [7] (at 0.000305 µM, OCI-C5x cells, with rucaparib 10 µM, 100% = cells with rucaparib alone) was 109% (inactive); in experiment [7] (at 0.000305 µM, OCI-C5x cells, without rucaparib) it was 101% (inactive); in experiment [7] (at 0.000305 µM, OCI-P5x cells, with rucaparib 20 µM, 100% = cells with rucaparib alone), 83% (active); in experiment [7] (at 0.000305 µM, OCI-P5x cells, without rucaparib) it was 96.3% (active); in experiment [7] (at 0.00122 µM, OCI-C5x cells, with rucaparib 10 µM, 100% = cells with rucaparib alone) it was 111% (inactive); in experiment [7] (at 0.00122 µM, OCI-C5x cells, without rucaparib) it was 109% (inactive). Moreover, the viability in experiment [7] (at 0.00122 µM, OCI-P5x cells, with rucaparib 20 µM, 100% = cells with rucaparib alone) was 82.7% (active); in experiment [7] (at 0.00122 µM, OCI-P5x cells, without rucaparib), 86.9% (active); in experiment [7] (at 0.00488 µM, OCI-C5x cells, with rucaparib 10 µM, 100% = cells with rucaparib alone), 111% (inactive); in experiment [7] (at 0.00488 µM, OCI-C5x cells, without rucaparib), 111% (inactive); in experiment [7] (at 0.00488 µM, OCI-P5x cells, with rucaparib 20 µM, 100% = cells with rucaparib alone) it was 78.5% (active); in experiment [7] (at 0.00488 µM, OCI-P5x cells, without rucaparib), 95.2% (active). The viability is 118% (inactive) in experiment [7] (at 0.0195 µM, OCI-C5x cells, with rucaparib 10 µM, 100% = cells with rucaparib alone); 112% (inactive) in experiment [7] (at 0.0195 µM, OCI-C5x cells, without rucaparib); 70.2% (active) in experiment [7] (at 0.0195 µM, OCI-P5x cells, with rucaparib 20 µM, 100% = cells with rucaparib alone); 74.2% (active) in experiment [7] (at 0.0195 µM, OCI-P5x cells, without rucaparib); 107% (inactive) in experiment [7] (at 0.0781 µM, OCI-C5x cells, with rucaparib 10 µM, 100% = cells with rucaparib alone); 114% (inactive) in experiment [7] (at 0.0781 µM, OCI-C5x cells, without rucaparib). The viability in experiment [7] (at 0.0781 µM, OCI-P5x cells, with rucaparib 20 µM, 100% = cells with rucaparib alone) is 59.3% (active); in experiment [7] (at 0.0781 µM, OCI-P5x cells, without rucaparib) it was 55% (active); in experiment [7] (at 0.313 µM, OCI-C5x cells, with rucaparib 10 µM, 100% = cells with rucaparib alone), 112% (inactive); in experiment [7] (at 0.313 µM, OCI-C5x cells, without rucaparib), 126% (inactive); in experiment [7] (at 0.313 µM, OCI-P5x cells, with rucaparib 20 µM, 100% = cells with rucaparib alone), 46.3% (active); in experiment [7] (at 0.313 µM, OCI-P5x cells, without rucaparib), 50% (active). Also, the viability is 116% (inactive) in experiment [7] (at 1.25 µM, OCI-C5x cells, with rucaparib 10 µM, 100% = cells with rucaparib alone); 127% (inactive) in experiment [7] (at 1.25 µM, OCI-C5x cells, without rucaparib); 81.5% (active) in experiment [7] (at 1.25 µM, OCI-P5x cells, with rucaparib 20 µM, 100% = cells with rucaparib alone); 99.3% (active) in experiment [7] (at 1.25 µM, OCI-P5x cells, without rucaparib); 122% (inactive) in experiment [7] (at 5 µM, OCI-C5x cells, with rucaparib 10 µM, 100% = cells with rucaparib alone); 151% (inactive) in experiment [7] (at 5 µM, OCI-C5x cells, without rucaparib). Also, the viability is 79% (active) in experiment [7] (at 5 µM, OCI-P5x cells, with rucaparib 20 µM, 100% = cells with rucaparib alone) and 96.9% (active) in experiment [7] (at 5 µM, OCI-P5x cells, without rucaparib).

`CCN1CCN(Cc2ccc(NC(=O)c3ccc(C)c(NC(=O)c4cncc(-c5cccs5)c4)c3)cc2C(F)(F)F)CC1`: the AC50 in experiment [1] is 5900 nM (active); in experiment [2], 14800 nM (active); in experiment [3], 1050 nM (active); in experiment [4], 2630 nM (active). Further, in experiment [8], the IC50 was 4170 nM (active).

For the molecule `CC(C)(O)C1CCC(Nc2ccc3ncc(-c4cccc(C(F)(F)F)c4)n3n2)CC1` (stereo not drawn), the AC50 was 7420 nM (active) in experiment [1], 18600 nM (active) in experiment [2], 13200 nM (active) in experiment [3] and 10500 nM (active) in experiment [4]. Besides, in experiment [8], the half-inhibitory concentration (IC50) was 8330 nM (active).

In the case of `CCCc1c(OCCCOc2ccc(OCC(=O)O)cc2)ccc(C(C)=O)c1O`, the call in experiment [1], in experiment [2], in experiment [3], in experiment [4] and in experiment [8] was inactive. Also, the fold change was 0.974 (inactive) in experiment [5] (setting [9]) and 1.33 in experiment [5] (setting [10]). Besides, the cell count was found to be 9670 in experiment [5] (setting [11]) and 9930 in experiment [5] (setting [12]).

Regarding `CN1CCC(c2c(O)cc(O)c3c(=O)cc(-c4ccccc4Cl)oc23)C1CO` (stereo not drawn), the half-maximal activity concentration (AC50) in experiment [1] is 934 nM (active); in experiment [2], 1180 nM (active); in experiment [3], 1180 nM (active); in experiment [4], 1180 nM (active). Besides, the IC50 in experiment [8] is 1860 nM (active). The fold change in experiment [5] (setting [9]) was 0.969 (inactive); in experiment [5] (setting [10]), 0.481. Moreover, the cell count in experiment [5] (setting [11]) was found to be 1620; in experiment [5] (setting [12]), 1670. Further, the z-score is 0.124 (inactive) in experiment [6] (setting [13]) and -6.97 in experiment [6] (setting [14]).

Regarding `C=CC(=O)Nc1cccc(Nc2nc(Nc3ccc(OCCOC)cc3)ncc2F)c1`, the AC50 in experiment [1] is 2350 nM (active); in experiment [2], 1660 nM (active); in experiment [3] it was 2090 nM (active); in experiment [4], 3720 nM (active). Moreover, the 50% inhibitory concentration (IC50) in experiment [8] was 3320 nM (active). In addition, the values for the fold change in experiment [5] (setting [9]) and in experiment [5] (setting [10]) were 0.943 (inactive) and 0.349, respectively. The figures for the cell count in experiment [5] (setting [11]) and in experiment [5] (setting [12]) were 1800 and 1910, respectively. Besides, the values for the z-score in experiment [6] (setting [13]) and in experiment [6] (setting [14]) were 2.91 (active) and -0.365, respectively.
